# Measurements published in ChEMBL document CHEMBL3988442, “University of Dundee, Small-Polar-MMV Screening Library” (2021).
# Hit rate of the full screen: of about 48,000 compounds, about 13,000 (27%) showed an effect of 50% or more. The list shows a part of the results.
# Test system: Wolbachia pipientis
# Assay: Anti-Wolbachia Cell-Based Screen
# Assay type: functional
# Parameters: scale not given: in the data most compounds retested in dose-response had high values
# Conditions: 5 µM
row,Structure (SMILES),Percent Effect [%]
1,O=C(CN1CCOCS1(=O)=O)NCc1ccccc1,-2.644
2,Cc1ccc(N2CCCC(N(C)Cc3ccccn3)C2)nn1 (centres undefined),1.725
3,COc1c(C(=O)NCC(C)Sc2ccccc2)c(C)nn1C (centres undefined),-11.73
4,Cc1ncc(S(=O)(=O)N(CC(C)C)c2cccc(O)c2)s1,-3.046
5,CN(C)C(=O)CNC(CC(F)(F)F)c1ccc(F)cc1 (centres undefined),-7.138
6,Cc1cc(CN2CCC(c3ccnn3CCO)CC2)no1,-5.622
7,Cc1nn(C)cc1-c1cc(C(F)(F)F)n(CCCN)n1,117.1
8,CCCN1CCCn2c(nc(CNC(=O)N3CCCC3)cc2=O)C1.O=C(O)C(F)(F)F,1.555
9,CC(C)c1nccn1C1CCCN(C(=O)c2ccc3c(c2)COC3)C1 (centres undefined),-6.912
10,Cc1cccc(C(=O)N2CCc3c(CN(C)C)nn(C)c3C2)n1,94.16
11,O=C(O)C(F)(F)F.O=C1NC(c2ccccc2)=N[C@@]12CC[C@@H]1CN(CC3CC3)C[C@@H]12,1.711
12,Cc1cccc(CC2COCCN(Cc3nccn3C)C2)n1 (centres undefined),119.1
13,Cc1nccc(C2CCCN(C(=O)c3cncnc3)C2)n1 (centres undefined),134.6
14,N#Cc1ccccc1N1CCN(C(=O)NCC(=O)N2CCCC2)CC1,-1.371
15,Nc1nc(CCNc2ncnc3c2CCN(C(=O)C2CC2)C3)cs1,-7.691
16,O=C(c1ccccc1OC1CCCC1)N1CCCC(n2cncn2)C1 (centres undefined),131.9
17,CC(C)C(Nc1nc(C(F)(F)F)nc2ccccc12)C(=O)O (centres undefined),2.163
18,N#Cc1ccc(CN2CCOCC2)cc1,91.68
19,CS(=O)(=O)NC[C@]12COC[C@H]1CN(C(=O)c1ccncn1)C2,0.7032
20,CCOCC1CN(CCN2CCCCC2)Cc2cnn(C)c21.O=C(O)C(F)(F)F.O=C(O)C(F)(F)F.O=C(O)C(F)(F)F (centres undefined),3.922
21,Cn1cc(CN2CCCC(CCc3ccc(F)cc3F)C2)cn1 (centres undefined),13.59
22,Cc1noc(C(C)C)c1C(=O)NCc1cc(F)cc(F)c1,-8.359

row,Structure (SMILES),Percent Effect [%]
1,O=C(Cc1cccc(F)c1)NCCNCc1ccco1,-5.047
2,Cc1cccc(N(CC(=O)N2CCCCC2)Cc2nc(=O)[nH][nH]2)c1,-2.957
3,c1cn(Cc2ccc(N3CCCN(C4CCCC4)CC3)nc2)cn1,96.41
4,COc1cc(NC(=O)c2nc3ccccc3n(C)c2=O)cc(OC)c1,112.5
5,CNC(=O)CCc1cc(C)nc(C2CCCN2)n1 (centres undefined),-4.947
6,O=C(NCCCSC1CCCCC1)C1NCCc2[nH]cnc21 (centres undefined),-0.8236
7,O=C(O)c1cc(-c2cn[nH]c2)cc(S(=O)(=O)N2CCSCC2)c1,-7.646
8,CCn1cnnc1CNc1nc(C)nc2scc(CC(C)C)c12,122.4
9,CC(=O)c1cccc(NC(=O)N(CCO)C2CCc3ccccc32)c1 (centres undefined),6.805
10,Cc1ncsc1C(=O)N1CC[C@@H]2[C@@H](CC1)OCCN2c1cccnc1,-15.36
11,Cc1nc(NC(=O)C2CCCN(C(=O)C3CC3)C2)sc1C (centres undefined),22.45
12,Cc1ccc(C(=O)NCCCn2cncn2)c(=O)[nH]1,0.33
13,CCCNC(=O)c1cc2c(s1)CCN2c1ncccn1,122.6
14,CCOC(=O)C1(Cc2cccc(OC)c2)CCN(Cc2ncc[nH]2)CC1,-0.1816
15,Cc1nnc([C@@H]2CC[C@@H]3[C@@H](CCN3C3CCC3)O2)o1,107.1
16,CCSCc1nc(O)c2nnn(C3CCN(Cc4ccoc4)CC3)c2n1,124.7
17,CC1CN(CC(=O)Nc2nncs2)CCN1Cc1nccn1C (centres undefined),-11.48
18,Cc1ncsc1C(=O)NC1CCN(CC(=O)NCc2ccccc2)CC1,0.6366
19,CCN(Cc1cnc(NCc2ccccc2)nc1)C1CCS(=O)(=O)C1 (centres undefined),-2.242
20,CN(C)CCNC(=O)c1nc2c(s1)CCCN2C(=O)C1CC1.O=C(O)C(F)(F)F,97.24
21,COC(=O)c1cccn1C1CCN(C(=O)c2cc(C)ccc2O)CC1,-6.759
22,COc1ccc(CCNC(=O)C2CCOC2)c(Cl)c1 (centres undefined),-19.93

row,Structure (SMILES),Percent Effect [%]
1,CCNc1nc(C)c(C(=O)N2CCC(C(O)Cc3ccccc3)CC2)s1 (centres undefined),94.25
2,CN(C)CC1(O)CCN(C(=O)Cc2ccc3c(c2)CCC3)C1 (centres undefined),113.1
3,CN(C(=O)c1ccc(NC(=O)c2cc[nH]n2)cc1)C1CCCCC1,-4.101
4,CCc1nnc(NCc2cccc(OC)c2OC)o1,1.756
5,CCS(=O)(=O)N1C[C@@H]2COC[C@@H](Cc3nc(C)no3)[C@@H]2C1,1.999
6,CCc1nc2ccccc2c(=O)n1CC1(O)CCN(CC(=O)OC)CC1,94.95
7,O=C(NCC1CCCCO1)c1ccc(-c2ccco2)[nH]c1=O (centres undefined),3.575
8,c1cc(C2CN(C3CCCCC3)C2)n[nH]1,79.34
9,CC(=O)c1ccc(OCC(=O)NS(=O)(=O)c2ccc(Cl)s2)cc1,1.494
10,O=C(c1ccnnc1)N1CC[C@H](OCC2CC2)[C@@H]1Cc1ccncc1,0.4029
11,CCCNC(=O)C(C)N1CCC(C(=O)Nc2cnn(CC)c2)CC1 (centres undefined),103.7
12,Cc1nc(CN2CCN(C(=O)CC(C)(C)c3ccccc3)CC2)no1,6.376
13,Cc1cc(C)n(CC(C)NC2CCN(Cc3cccc(O)c3)CC2)n1 (centres undefined),-0.5082
14,CCCNC(=O)CN1CCN(Cc2csc(C(C)(C)C)n2)CC1,-11.65
15,O=c1cc(Cn2ccnc2)nc2n1CCCN(Cc1ccsc1)C2,9.464
16,O=C(Cn1cccnc1=O)NCC1Cc2ccccc2O1 (centres undefined),-8.588
17,CN(C)C(=O)N1CC2(CCOCC2)c2cc(NC(=O)CCO)ccc21,-8.643
18,CC(C)(C)c1noc(CNc2ccccc2N2CCC(O)CC2)n1,-3.978
19,Cc1oncc1C(=O)N1CC[C@H]2CO[C@H](CN3CCCC3)[C@H]2C1,2.112
20,Cc1nc(CCN)cc(N2CCC(O)(c3ccc(Cl)cc3)CC2)n1,-10.13
21,O=S(=O)(NCC1CCN(c2cnccn2)CC1)c1c(F)cccc1F,-13.03
22,O=C(c1ccnnc1)N1CC[C@H]2[C@H]1CCN2S(=O)(=O)C1CC1,-8.086

row,Structure (SMILES),Percent Effect [%]
1,COC1CCN(c2cc(C(C)C)nc3ccnn23)C1 (centres undefined),-6.556
2,Cc1ccc(CN2CC3(CCNCC3)CCC2=O)c(F)c1F,-4.713
3,CCOC(=O)NC(C(=O)NCc1ccc(N2CCCCC2)nc1)C(C)C (centres undefined),2.776
4,O=C(C1CCN(c2ncnc3cccc(F)c23)CC1)N1CCCC1,-3.07
5,COCCN(CCOC)S(=O)(=O)N(C)Cc1ccncc1,7.861
6,CN(C)CCOCC1CN(C(=O)N2CCCC2)Cc2ccnn2C1.O=C(O)C(F)(F)F.O=C(O)C(F)(F)F (centres undefined),-8.834
7,Cc1ccc(OCc2nnc(SCC3CCCN(C)C3)o2)cc1 (centres undefined),8.956
8,Cc1ccc(CN2CCC3(CC2)CC(c2cccnc2)CO3)s1.O=C(O)C(F)(F)F.O=C(O)C(F)(F)F (centres undefined),-3.874
9,CS(=O)(=O)c1nccn1Cc1ccc(F)cc1Cl,-6.222
10,CCN(C)c1ccc(CNS(=O)(=O)C2CCOCC2)cc1F,3.098
11,CN(CCn1cccn1)c1cc(C(F)(F)F)nc(-c2cccnc2)n1,-9
12,COCC(C)NC(=O)c1nnn(-c2ccc(Br)cc2)n1 (centres undefined),4.837
13,Cc1cc(NC(=O)CN2CCCC2c2noc(C(C)C)n2)n(C)n1 (centres undefined),-5.63
14,c1cc(-c2cnc(NC3CC3)nc2[C@@H]2CCCO2)ccn1,175.9
15,O=C(CN1CCCC1Cn1cccn1)NC1CCOCC1 (centres undefined),-8.305
16,C[C@H](CCO)NS(=O)(=O)c1ccc(Br)cn1,0.586
17,O=C(CCN1CCOC(Cn2cccn2)C1)NC1CCCCC1 (centres undefined),137.8
18,CC(=O)Nc1ccc(CN(C)Cc2snnc2C)cc1,104.3
19,Cc1nc(C)n(CC2CN(CCc3cccs3)CCO2)n1 (centres undefined),-47.87
20,COCCN(CCN(C)C)C(=O)NC1CCc2ccccc2C1 (centres undefined),-2.569
21,Fc1cnc(N2C[C@@H]3COC[C@]3(COc3ccccn3)C2)nc1.O=C(O)C(F)(F)F.O=C(O)C(F)(F)F,104.4
22,Cl.Fc1ccc(Cc2cnc(C3CCCN3)cn2)cc1 (centres undefined),101.6

row,Structure (SMILES),Percent Effect [%]
1,CNc1nc(C)c(C(=O)N2CCC(C(O)Cc3ccccc3)CC2)s1 (centres undefined),102.6
2,Cc1ccc(F)c(NC(=O)CCC(=O)N(C)Cc2nc(C)c[nH]2)c1,-39.22
3,CC(=O)N1CCN(Cc2ccc(Cl)c(F)c2)CC(O)C1 (centres undefined),3.004
4,O=C(O)C(F)(F)F.O=C(O)C(F)(F)F.O=C(c1ccsc1)N1CCC2(CC1)COCCN(Cc1ccncc1)C2,15.81
5,CC(C)NC1CCc2[nH]c(=O)ccc2C1.O=C(O)C(F)(F)F (centres undefined),105.5
6,COc1cccc(CC(=O)N2CCc3nc(C(N)=O)sc3CC2)c1,-1.696
7,CCn1cc(CN2CCCn3nc(CNC(=O)C4CCC4)cc3C2)cn1,6.964
8,CCc1nc2ccccc2c(=O)n1CC1(O)CCN(C(=O)C(C)C)CC1,101.9
9,O=C(c1ccoc1)N1CCC(NCc2cccnc2)CC1,-13.71
10,COc1ccccc1CN1C[C@@H](F)[C@@H](OCc2nc3ccccc3[nH]2)C1,0.7932
11,O=C1CCC2(CCCN(C(=O)c3ccc[nH]3)C2)CN1Cc1cccnc1 (centres undefined),-3.42
12,CC(=O)c1ccc(S(=O)(=O)N2CCOC(Cn3ccnc3)C2)cc1 (centres undefined),80.08
13,CCCc1cc(C(=O)N2CC(c3ccncc3)C2)ccn1,-34.73
14,CCc1nc(CC(=O)NC(C#N)CC(C)C)cs1 (centres undefined),0.9973
15,O=C(NCCN1CCOCC1)c1cc(-c2ccc3c(c2)CCO3)n[nH]1,2.601
16,Cc1cnn(C2CN(CC(O)c3ccccc3)C2)c1 (centres undefined),7.133
17,CCS(=O)(=O)N1CCC(c2nnc(CN3CCOCC3)n2C)CC1,4.44
18,COc1cccc(CN2C[C@H]3CC[C@H]2C3)c1OCCN1CCOCC1,3.067
19,O=C(NCc1ccccn1)Nc1cc(C(F)(F)F)c[nH]c1=O,4.379
20,O=C1NCCN1C1CCN(Cc2ccccn2)CC1,-4.193
21,CN1N=C(C(=O)N2CCCN(c3ncccc3C#N)CC2)CCC1=O,-11.38
